Unmarked numbers belong to inactive results. Activity calls are given as the source filed them. Calls come from the whole dose curve; as a rule, active = well fitted activation curve with a large enough effect in the signal ratio in the repeat runs (not every such curve was filed as active); inconclusive = weak or mixed curves, or effect the other way; inactive = no such curve, though single readings can be large or run the other way; the % refers to the signal ratio.
Biological target: Glucocorticoid receptor (Homo sapiens) (UniProt P04150)
Assay: qHTS assay to identify small molecule agonists of the glucocorticoid receptor (GR) signaling pathway (AID 720691)
Settings: GR-bla HeLa, beta-lactamase reporter ratio, 18 h; activation: at 62.4 µM (top of the series) unless noted
Method in brief: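 A HeLa cervical cancer line expressing GR and a glucocorticoid response element-driven beta-lactamase gene is treated with compounds for 18 h; LiveBLAzer B/G FRET substrate is then applied and fluorescence read.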
% is set by controls: 0 for no effect and ±100 for the full control effect.

Sequence of Glucocorticoid receptor (Homo sapiens) (P04150 whole entry, looked up): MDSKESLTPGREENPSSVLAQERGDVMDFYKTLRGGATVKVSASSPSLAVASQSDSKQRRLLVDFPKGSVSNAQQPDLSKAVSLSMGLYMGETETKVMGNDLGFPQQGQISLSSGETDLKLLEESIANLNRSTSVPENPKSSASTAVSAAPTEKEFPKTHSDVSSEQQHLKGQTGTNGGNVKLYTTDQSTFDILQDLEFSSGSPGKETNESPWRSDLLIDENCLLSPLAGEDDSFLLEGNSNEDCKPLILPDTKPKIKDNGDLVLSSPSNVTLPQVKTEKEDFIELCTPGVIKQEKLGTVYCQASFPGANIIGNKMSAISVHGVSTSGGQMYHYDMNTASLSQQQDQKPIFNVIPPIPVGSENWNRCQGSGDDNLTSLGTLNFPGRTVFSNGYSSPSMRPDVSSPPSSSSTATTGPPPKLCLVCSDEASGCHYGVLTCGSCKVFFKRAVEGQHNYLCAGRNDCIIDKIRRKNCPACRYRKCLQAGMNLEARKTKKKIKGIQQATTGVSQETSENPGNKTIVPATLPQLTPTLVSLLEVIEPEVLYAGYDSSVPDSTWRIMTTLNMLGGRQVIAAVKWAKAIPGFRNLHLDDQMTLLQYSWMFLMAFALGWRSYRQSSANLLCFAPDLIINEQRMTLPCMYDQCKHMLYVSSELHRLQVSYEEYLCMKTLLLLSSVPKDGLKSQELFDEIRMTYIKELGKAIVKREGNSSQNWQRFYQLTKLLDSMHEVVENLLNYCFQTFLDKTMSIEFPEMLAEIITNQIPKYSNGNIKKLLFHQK

SMILES	activation	Potency
COC(=O)c1ccc(I)cc1S(=O)(=O)NC(=O)Nc1nc(C)nc(OC)n1	-4.56%	–
CCCOC(C(=O)OC1CCN(C)CC1)(c1ccccc1)c1ccccc1	-5.53%	–
CCC(C)O (stereo not drawn)	-0.285% [at 79.2 µM]	–
CCCCc1ncc(/C=C(\Cc2cccs2)C(=O)O)n1Cc1ccc(C(=O)O)cc1	0.125%	–
CCCCNc1ccc(C(=O)OCCOCCOCCOCCOCCOCCOCCOCCOCCOC)cc1	1.07% [at 29.2 µM]	–
CC(C)Nc1ccc(NC(C)C)c2c1C(=O)c1ccccc1C2=O	-0.918%	–
CC[N+]1(CC)CCC(=C(c2ccccc2)c2ccccc2)C1C (stereo not drawn)	-0.129%	–
CC(C)OC(=O)C(C)N(C(=O)c1ccccc1)c1ccc(F)c(Cl)c1 (stereo not drawn)	-7.14%	–
Cc1cccc(C)c1NC(=O)CN(CC(=O)O)CC(=O)O	0.0514%	–
OC(CN1CCC(Cc2ccc(F)cc2)CC1)c1ccc(Cl)cc1 (stereo not drawn)	-0.424%	–
O=C(c1ccc(F)cc1)C1CCN(CCn2c(=S)[nH]c3ccccc3c2=O)CC1	7.75%	–
CCCCC	–	inactive
CCCCCCCC#N	1.21%	–
O=[N+]([O-])c1ccc(NCCO)c(OCCO)c1	-0.259%	–
C=CCOC(=O)CCC1CCCCC1	-0.0957%	–
O=C(OCCCCCCOC(=O)c1ccccc1)c1ccccc1	-2.41%	–
C/C=C/C(=O)CC	-3.49% [at 15 µM]	–
CCCCC(CC)COC(=O)CCCCCCCCC(=O)OCC(CC)CCCC (stereo not drawn)	1.31%	–
CCOc1ccc(O)cc1	-0.476%	–

SMILES	activation	Potency
CC[N+](C)(CC)CCOC(=O)C(O)(c1ccccc1)C1CCCCC1 (stereo not drawn)	0.604%	–
O=C(O)CC(=O)C(=O)O	-4.68% [at 79.2 µM]	–
O=S(=O)(Oc1ccc(Cl)cc1)c1ccccc1	-0.791%	–
COC(C)OC	0.389%	–
O=C(NCCO[N+](=O)[O-])c1cccnc1	-2.01%	–
CCN(CC)CCOC(=O)C(c1ccccc1)C1CCCCC1 (stereo not drawn)	2.13%	–
O=C1c2ccccc2S(=O)(=O)N1CCCCN1CCN(c2ncccn2)CC1	-1.04%	–
CC1OC(=O)C(C)OC1=O (stereo not drawn)	-1.96%	–
C=CC(=O)OCCOc1ccccc1	-7.41%	–
CCC(Cl)CCC(Cl)C(Cl)CC(Cl)C(Cl)C(Cl)CCl (stereo not drawn)	-1.3%	–
COc1ccc(C(=O)c2ccc(OC)cc2O)c(O)c1	-5.59% [at 79.2 µM]	–
Brc1c2ccccc2cc2ccccc12	9.34% [inconclusive] [at 79.2 µM] (active)	–
O=C1C(O)=C(O)C(=O)C(O)=C1O	-0.924%	–
CCCCC(CC)COC(=O)COc1ccc(Cl)cc1Cl (stereo not drawn)	-3.89% [at 79.2 µM]	–
C[N+]1(CC2COC(c3ccccc3)(C3CCCCC3)O2)CCCCC1 (stereo not drawn)	-2.25%	–
COc1ccc(C)cc1[N+](=O)[O-]	-3.01% [at 79.2 µM]	–
CNC(=O)CN(CCN(CCN(CC(=O)[O-])CC(=O)NC)CC(=O)[O-])CC(=O)[O-].O.[Gd+3]	–	inactive
Cc1c(N)cccc1[N+](=O)[O-]	-4.57% [at 79.2 µM]	–
c1cc(CCCc2ccncc2)ccn1	1.16%	–

Reference: PubChem BioAssay (Tox21)
